From PubChem BioAssay AID743326 (National Center for Advancing Translational Sciences (NCATS), 2014)
Activity calls are given as the source filed them. A call without a number means that no potency is given here. The call rests on the fitted dose curve. Numbered stars: 1 amine (or outer) side, 2 acyl side, 3 side chain; on linkers, the order of the positions; unused ones are H or OH. Bridge positions count the residues as written; N and C are the ends. Square brackets hold non-standard residues; d marks the D form. Peptide text beside a SMILES is read from it. I, II: the chains in the order shown. Actinocin(9to1) = Cc1c2oc3c(C)ccc(C(=O)[*:1])c3nc-2c(C(=O)[*:2])c(N)c1=O; NMeV = CN[CH](C(=O)O)C(C)C; Orn = NCCC[C@H](N)C(=O)O; Sar = CNCC(=O)O

Assay: qHTS profiling of Chloroquine Analogs as inhibitors of Plasmodium falciparum (DD2) proliferation
Settings: Potency: Plasmodium falciparum Dd2 proliferation inhibition; series mostly up to 28.7 µM
Excerpt: Plasmodium falciparum is a virulent malarial parasite that kills 1-2 million people worldwide each year. Transmitted by mosquitoes, the sporozoite form of the parasite enters the blood stream to infect hepatocytes, where they become merozoites that infect red blood cells (erythrocytes). Within erythrocytes, merozoites begin a […] cycle of growth and division, after which the parasite is released to infect new red blood cells. Gametocytes, which form within erythrocytes as well, circulate in the bloodstream and are ingested by the mosquito, thereby completing the life cycle. To profile malarial isolates for differential chemical responses and to identify inhibitors of malarial growth, an assay that measures P. falciparum growth and replication within erythrocytes was employed. This assay uses a DNA binding fluorescent dye (SYBR Green) to detect parasite DNA following cell lysis. Because mature erythrocytes lack DNA, only Plasmodium-derived DNA is detected.
The SYBR Green viability assay was adapted from a method described previously (Plouffe et al., 2008). For screening 3 ul culture medium was dispensed into 1536 well black clear bottom plates (Aurora Biotechnologies) using a Multidrop Combi (Thermo Fisher Scientific Inc.), 23 nL compounds in DMSO were added by a pin tool (Kalypsys), and 5 ul of erythrocytes infected with P. falciparum (0.3% parasitemia, 2.5% hematocrit final concentration) were added. The plates were incubated at 37 C in a humidified incubator in 5% CO2 for 72 h, and 2 ul lysis buffer (20 mM Tris HCl, 10 mM EDTA, 0.16% saponin, 1.6% triton X, 10X SYBR Green I supplied as 10,000X […] by Invitrogen) was added to each well. The plates were mixed for 25 sec with gentle shaking and incubated overnight at room temperature in the dark. The following morning, fluorescence intensity at 485(14) nm excitation and 535(25) nm emission wavelengths was measured on an EnVision (Perkin Elmer) plate reader. Plate reads were normalized relative to the control inhibitor (0.29 uM artemisinin) and vehicle (DMSO) wells present on each plate and then corrected by an algorithm using vehicle-only control plates at the beginning and end of the compound plate stack.

Compound	Potency
CCCC(=O)O[C@]1(C(=O)CCl)[C@H](C)C[C@@H]2[C@H]3CCC4=CC(=O)C=C[C@]4(C)[C@@]3(F)C(=O)C[C@@]21C	inactive
O=C(O)c1cn(C2CC2)c2cc(N3CCNCC3)c(F)cc2c1=O	inactive
CCN(CC)CCOCCOC(=O)C(CC)(CC)c1ccccc1	inactive
CCCC[C@@H]1C[C@@H](C(=O)NC([C@H](C)Cl)[C@H]2O[C@H](S)[C@H](O)[C@@H](O)[C@@H]2O)N(C)C1 (some centres not stated)	inactive
C=CC(C)=C[C@@]1(C)SC(=O)C(C)=C1O	inactive
CNCCC(Oc1ccccc1OC)c1ccccc1 (configuration not stated)	inactive
CCN(CC)CCOc1ccc2c(=O)c3ccc(Cl)cc3n(CCN(CC)CC)c2c1	1.33 µM (active)
CC(=O)N(O)CCCP(=O)(O)O	inactive
C[N+]1(C)CCC(=C(c2ccccc2)c2ccccc2)CC1	inactive
CN(C)c1ccc2nc3ccc(=[N+](C)C)cc-3sc2c1	0.0069 µM (active)
C[C@H]1c2cccc(O)c2C(O)=C2C(=O)[C@]3(O)C(O)=C(C(N)=O)C(=O)[C@@H](N(C)C)[C@@H]3[C@@H](O)[C@@H]21	inactive
C[C@@H]1[C@@H](CC(C[C@H]2O[C@@H]3O[C@]4(C)CC[C@@H]5[C@H](C)CC[C@@H]([C@H]2C)[C@@]35OO4)C[S+](=O)([O-])c2ccc(COC(=O)N(C)C)cc2)O[C@@H]2O[C@]3(C)CC[C@H]4[C@H](C)CC[C@@H]1[C@@]24OO3 (some centres not stated)	inactive
COc1cc(NC(C)CCCN)c2ncccc2c1 (configuration not stated)	inactive
COc1cccc(CCc2ccccc2OCC(CN(C)C)OC(=O)CCC(=O)O)c1 (configuration not stated)	0.943 µM (active)
C[C@H]1[C@@H](CCC(=O)Nc2ccc(F)cc2)O[C@@H]2O[C@]3(C)CC[C@@H]4[C@H](C)CC[C@@H]1[C@@]24OO3	inactive
CCCCN(CCCC)CC(O)c1cc(Cl)cc2c1-c1ccc(Cl)cc1C2=Cc1ccc(Cl)cc1 (configuration not stated)	inactive
Cc1nc2c(C#N)cccc2n1-c1ccc(C(=O)NC2CC2)s1	inactive
O=C1C(=O)c2ccccc2C(O)=C1C1CCC(c2ccc(Cl)cc2)CC1 (configuration not stated)	inactive
Oc1cc(Cl)ccc1Oc1ccc(Cl)cc1Cl	3.35 µM (active)

Compound	Potency
C[C@H](N)CN1CCc2ccc(Br)cc21	1.88 µM (active)
COc1cc(C=CC(=O)CC(=O)C=Cc2ccc(O)c(OC)c2)ccc1O	5.3 µM (active)
Cc1cccc(C)c1OCC(N)C(C)C (configuration not stated)	5.95 µM (active)
C[C@@H]1[C@@H](C(=O)C[C@H]2O[C@@H]3O[C@]4(C)CC[C@@H]5[C@H](C)CC[C@@H]([C@H]2C)[C@@]35OO4)O[C@@H]2O[C@]3(C)CC[C@H]4[C@H](C)CC[C@@H]1[C@@]24OO3	0.0013 µM (active)
OB1OCc2cc(F)ccc21	inactive
CN1C[C@H](C(=O)N[C@]2(C)O[C@@]3(O)[C@@H]4CCCN4C(=O)[C@H](Cc4ccccc4)N3C2=O)C[C@@H]2c3cccc4[nH]cc(c34)C[C@H]21	inactive
CNCCCCOc1ccccc1Cc1ccccc1	inactive
CN1CC[C@H](CN2c3ccccc3Sc3ccccc32)C1	inactive
COc1ncnc(NS(=O)(=O)c2ccc(N)cc2)c1OC	1.88 µM (active)
CC(C)C[C@@H]1NC(=O)[C@H](CCCN)NC(=O)[C@H](C(C)C)NC(=O)[C@@H]2CCCN2C(=O)[C@@H](Cc2ccccc2)NC(=O)[C@H](CC(C)C)NC(=O)[C@H](CCCN)NC(=O)[C@H](C(C)C)NC(=O)[C@@H]2CCCN2C(=O)[C@@H](Cc2ccccc2)NC1=O (cyclo(V[Orn]L[dF]PV[Orn]L[dF]P))	0.0007 µM (active)
C[C@@H]1CCC2[C@@H](C)[C@@H](O)O[C@@H]3O[C@@]4(C)CC[C@@H]1[C@@]23OO4 (some centres not stated)	inactive
COc1ccc2nc3cc(Cl)ccc3c(Nc3cc(CN4CCCC4)c(O)c(CN4CCCC4)c3)c2n1	inactive
C[C@@H]1Cc2c([nH]c3cc(Cl)c(F)cc23)[C@]2(N1)C(=O)Nc1ccc(Cl)cc12	inactive
COc1ccc(CCN(C)CCCC(C#N)(c2ccc(OC)c(OC)c2)C(C)C)cc1OC (configuration not stated)	inactive
CN1CCN(CCCN2c3ccccc3Sc3ccc(S(=O)(=O)N(C)C)cc32)CC1	1.14 µM (active)
Cc1c2oc3c(C)ccc(C(=O)NC4C(=O)NC(C(C)C)C(=O)N5CCCC5C(=O)N(C)CC(=O)N(C)C(C(C)C)C(=O)OC4C)c3nc-2c(C(=O)NC2C(=O)NC(C(C)C)C(=O)N3CCCC3C(=O)N(C)CC(=O)N(C)C(C(C)C)C(=O)OC2C)c(N)c1=O (configuration not stated) (I: TVP[Sar][NMeV] / II: TVP[Sar][NMeV]; ester I:1-I:C, II:1-II:C; linker I:N-II:N via Actinocin(9to1); configuration not given here)	0.0024 µM (active)
O=CN(O)CCCP(=O)(O)O	inactive
CC[C@H]1OC(=O)[C@H](C)[C@@H](O[C@H]2C[C@@](C)(OC)[C@@H](O)[C@H](C)O2)[C@H](C)[C@@H](O[C@@H]2O[C@H](C)C[C@H](N(C)C)[C@@H]2O)[C@](C)(O)C[C@@H](C)CN(C)[C@H](C)[C@@H](O)[C@]1(C)O	inactive
